# Experimental data reported in PubChem BioAssay (NCI).
# Compounds without any hit were thinned out: in the full panel of roughly 79,000, 15% have a hit. Values without a mark were called inactive. Calls of active or inactive are those of the source. Cut-off read from the data, not from the text of the source: active = growth inhibition above about 70%; inactive = the rest.
# Test: NCI Yeast Anticancer Drug Screen. Data for the sgs1 mgt1 strain (AID 161);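 note: 0% = growth of cultures given vehicle only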
# Conditions: S. cerevisiae sgs1 mgt1 strain, at 50.0 µM, hits give high values
# In short: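 Genetically altered yeast, compound exposure, growth inhibition relative to vehicle.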
row,Structure (SMILES),growth inhibition
1,CCCCCCCCc1ccc2c3ccccc3c3ccccc3c2c1,65.8%
2,O=C1C(=O)c2ccc(Br)cc2C(O)=C1C(c1ccccc1)c1ccccc1,7.4%
3,CN(C)Cc1ccc2[nH]c3c(c2c1)CCCC3,43.7%
4,COc1ccc(NC(=O)Nc2ccc(Cl)cc2)nn1,1.3%
5,CO/N=C/c1cc(NC(=S)c2ccoc2C)ccc1Cl,93.7% (active)
6,O=C(Sc1c(-c2ccccc2)c(=O)n(-c2ccccc2)c(=S)n1-c1ccccc1)c1cccs1,77.9% (active)
7,O=C1/C(=C/c2ccc(F)cc2)CNC/C1=C\c1ccc(F)cc1,79.2% (active)
8,O=c1cc2cccccc-2cc1O,83.5% (active)
9,Oc1c(Br)cc(Br)cc1-c1ccccc1,99.5% (active)
10,C(=[CH]/[Sn]([c]1ccccc1)([c]1ccccc1)[c]1ccccc1)/c1ccccc1,96.2% (active)
11,CCCCCCCCCN1CCNC1=S,71% (active)
12,O=C1C/C(=C\c2ccccc2)C(=O)c2ccccc2N1,76% (active)
13,CN(C)C(=O)Nc1ccc(Cc2ccc(NC(=O)N(C)C)cc2)cc1,27.6%
14,C=C1CC(C)(COc2ccc3c(C)c(Cl)c(=O)oc3c2)OC1=O (stereo not given),81% (active)
15,CC[C@@]1(OP(=O)(O)O)C(=O)OCc2c1cc1n(c2=O)Cc2cc3ccccc3nc2-1,80.7% (active)
16,O=S(=O)(Sc1ccccc1)C(c1ccccc1)c1ccccc1,14.1%
17,CCOC(=O)c1c(N)sc2c1CCCCC2,52%
18,CCCCCCCCCCCCCCNCCN,92.5% (active)
19,CCCN(CCC)CCNc1ccc(C)c2sc3ccccc3c(=O)c12,99.5% (active)
20,CC1CC2(C)ON=C(c3ccccc3)N2c2ccccc2S1 (stereo not given),82.7% (active)

row,Structure (SMILES),growth inhibition
1,COc1ccc(N=NN2CCCC2)cc1,86.3% (active)
2,S=C(Nc1ccccc1)NC1CC2C=CC1CC2 (stereo not given),1.6%
3,C=CCOC(=O)C(O)C(CC)CCCCC (stereo not given),76.7% (active)
4,NC(=O)c1ccccc1C(=O)O,-36.1%
5,CS(=O)(=O)c1cc(=O)c2ccccc2s1,97.5% (active)
6,O=C([O][Sb]([O]C(=O)C(Cl)(Cl)Cl)([c]1ccccc1)([c]1ccccc1)[c]1ccccc1)C(Cl)(Cl)Cl,67.1%
7,CCCCCCCCCCCCCCCCCCOP(=O)([O-])OCC[N+](C)(C)C,92.5% (active)
8,Nc1ccc(SCCCc2c(N)nc(N)nc2N)cc1,20.6%
9,O=C1C=CC(=O)c2c1cc1ccccc1c2O,1.4%
10,CCN(CC)CC(O)CNc1ccc(NCC(O)CCl)c2c1C(=O)c1ccccc1C2=O (stereo not given),7.1%
11,N#Cc1c(N)nc2c(N=Nc3ccccc3)c(N)nn2c1Nc1ccccc1,79.2% (active)
12,CC(O)c1c2ccccc2cc2ccccc12 (stereo not given),37.6%
13,Cc1ccccc1NC(=O)C1C(=O)N(c2ccccc2C)C(=O)/C1=N/O (stereo not given),-4.55%
14,O=Cc1ccc(-c2nccc3c2[nH]c2ccccc23)o1,19.1%
15,C=CC(C)(CCC=C(C)C)OC(=O)Nc1ccccc1 (stereo not given),16.1%
16,Oc1ccc(-c2nnc(-c3ccc(Cl)cc3Cl)o2)cc1,54.2%
17,C/C=C1\CC(C)(CC)C(C#N)(C#N)C(N)=C1C#N (stereo not given),-4.35%
18,Cc1nc(-c2ccccc2)nc2c1nc(C(C)C)n2Nc1ccccc1,73.8% (active)
19,Cc1csc2c1C(=O)c1ccsc1C2=O,92.2% (active)
20,COc1cc(Nc2ccc(Oc3ccc(O)cc3)cc2)c2ncccc2c1,22.4%
